HepG2 viability: qHTS for Inhibitors of TGF-b: Cytotox Counterscreen. 410,000 compounds, 0.76% hits. AID 588856, 2011. Potency, µM (doses to about 46.1 µM), for inactives: at the top dose activity change, negative = cytotoxicity, hits mostly cytotoxic. HepG2 CAGA-GFP viability, ATP luminescence, 18 h; note: potency is the fitted concentration of half-maximal effect
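HepG2 CAGA-GFP cells (1000/well, DMEM with 1% FBS) received compound, then TGF-beta at 500 pg/mL final, and were incubated 18 hours at 37 degrees C. Viability was read by CellTiter-Glo luminescence. Media-only wells were set as complete cell-killing and DMSO as no toxicity.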
IL1B secr inh: qHTS for Inhibitors of Inflammasome Signaling: IL-1-beta AlphaLISA Primary Screen; 360,000 compounds, 4.7% hits; activity change, % at 57.5 µM; THP-1 LPS/ATP IL-1B secretion, AlphaLISA, 16 h; active compounds read low; AID 743279, 2014; in the data active = activity change below about -50%; inconclusive = mostly about -30% to -49%; note: % is set by controls: 0 for no effect and ±100 for the full control effect
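THP-1 cells pretreated 1 hr with compounds (up to 57.5 uM final), then stimulated with LPS (250 ng/mL final) plus ATP (1.25 mM final); secreted IL-1B measured by AlphaLISA after 16 hr, decreased signal indicating inhibition.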
DT40 TDP1 CPT: qHTS for Inhibitors of human tyrosyl-DNA phosphodiesterase 1 (TDP1): qHTS in cells in presence of CPT. 420,000 compounds, 12% hits. AID 686979, 2013. chicken DT40 Tdp1-/-;hTDP1 cells + 20 nM CPT, ATP luminescence, 48 h. Potency, µM (series often up to 46.2 µM), without a hit: top-dose activity change, negative = growth inhibition, hits mostly inhibitors; note: potency is the fitted concentration of half-maximal effect; % is set by controls: 0 for no effect and ±100 for the full control effect; nearly all actives have a fitted effect of over 55% in size
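Cell growth measured by CellTiter-Glo luminescence after a minimum 48 h, 37 C compound exposure with 20 nM CPT in Tdp1-knockout DT40 cells stably expressing hTDP1, seeded 400/well; qHTS titration format.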
TDP1 block: qHTS Assay for Inhibitors of Tyrosyl-DNA Phosphodiesterase (TDP1); Potency, µM (highest dose often 130 µM), without a hit: top-dose activity change, negative = inhibition, hits mostly inhibitors; 350,000 compounds, 0.28% hits; Tyrosyl-DNA phosphodiesterase 1 (Homo sapiens), Q9NUW8; recombinant TDP1, AlphaScreen DNA substrate cleavage; note: potency is the fitted concentration of half-maximal effect; % is set by controls: 0 for no effect and ±100 for the full control effect; nearly all actives have a fitted effect of over 40% in size
Target sequence (Q9NUW8 whole entry, looked up): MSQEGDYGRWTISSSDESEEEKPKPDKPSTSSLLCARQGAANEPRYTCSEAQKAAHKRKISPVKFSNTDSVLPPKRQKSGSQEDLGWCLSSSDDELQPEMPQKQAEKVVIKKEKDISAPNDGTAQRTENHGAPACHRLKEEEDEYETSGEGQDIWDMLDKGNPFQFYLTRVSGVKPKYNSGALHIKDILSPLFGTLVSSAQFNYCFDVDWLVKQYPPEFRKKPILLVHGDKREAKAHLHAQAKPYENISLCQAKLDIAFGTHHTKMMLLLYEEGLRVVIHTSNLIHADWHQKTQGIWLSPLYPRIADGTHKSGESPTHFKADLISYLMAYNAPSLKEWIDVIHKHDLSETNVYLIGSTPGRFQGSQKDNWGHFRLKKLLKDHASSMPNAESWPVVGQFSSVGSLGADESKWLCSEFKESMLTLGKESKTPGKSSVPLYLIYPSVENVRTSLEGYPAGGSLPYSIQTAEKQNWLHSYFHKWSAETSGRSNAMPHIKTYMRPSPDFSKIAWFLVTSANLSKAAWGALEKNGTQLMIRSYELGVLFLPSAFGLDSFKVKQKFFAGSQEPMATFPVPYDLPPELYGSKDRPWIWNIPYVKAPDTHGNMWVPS
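Steps: enzyme plus compound, 15 min RT; add biotin/phosphotyrosine-FITC oligonucleotide (15 nM final), react 5 min; add donor/acceptor beads (10 ug/ml final), 10 min; read AlphaScreen. Tdp1 at 1 nM final.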
TGFb inhibitor: qHTS for Inhibitors of TGF-b | HepG2 CAGA-GFP TGF-b/SMAD3 reporter, GFP fluorescence, 18 h; TGF-beta stimulated, 500 pg/mL final | 410,000 compounds, 1.2% hits | Potency, µM (top dose mostly 46.1 µM), for inactives: at the top dose activity, negative = inhibition, most hits filed as inhibitors | AID 588855, 2011; note: potency is the fitted concentration of half-maximal effect; % is set by controls: 0 for no effect and ±100 for the full control effect; nearly all actives have a fitted effect of over 65% in size
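Smad-responsive CAGA-GFP expression was quantified in HEPG2 cells exposed to compounds and 500 pg/mL final TGF-beta for 18 h at 37 degrees C; unstimulated wells defined full inhibition.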
DT40 TDP1 no CPT: qHTS for Inhibitors of human tyrosyl-DNA phosphodiesterase 1 (TDP1): qHTS in cells in absence of CPT; DT40 Tdp1-/- hTDP1 cells, no CPT, ATP luminescence, 48 h; Potency, µM (highest dose often 46.2 µM), without a hit: at the top dose activity change, negative = growth inhibition, actives largely listed as inhibitors; 420,000 compounds, 15% hits; AID 686978, 2013; note: potency is the fitted concentration of half-maximal effect; % is set by controls: 0 for no effect and ±100 for the full control effect; nearly all actives have a fitted effect of over 55% in size
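A cellular qHTS used chicken DT40 cells lacking endogenous Tdp1 but carrying stably transfected human TDP1. Compounds were applied without camptothecin, and cell growth kinetics were judged by ATP-dependent luminescence after ≥48 hr.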
* marks the source's active call; other numbers are inactive results; i = inactive; ? = inconclusive; . = no result shown; ! = not confirmed by another sample; [ ] = another dose, or the depositor's remark. A selection: hits, their analogues and other compounds. The true share with any hit is near 19%. Unless noted, calls come from the whole dose curve; as a rule, active = well fitted curve in the direction sought with a large enough effect; inconclusive = small, poorly fitted or top-dose-only effect, or another doubt; inactive = no such curve, though single readings can be large; an effect the other way counts as inactive or inconclusive.

SMILES	HepG2 viability	IL1B secr inh	DT40 TDP1 CPT	TDP1 block	TGFb inhibitor	DT40 TDP1 no CPT
CN1C(=O)[C@@H]2[C@@H]3C[C@@H]([C@H]4ON=C(c5ccc(Cl)cc5)[C@@H]34)[C@@H]2C1=O	-12.1%	-5.0	-11.7%	2.8%	-3.6%	?
O=C(Cc1ccccc1)N1CCCC(c2nc(-c3ccc(S(=O)(=O)N4CCCC4)cc3)no2)C1 (stereo not drawn)	-35.4%	-71.5*	?	2.3%	-19.4%	?
O=C(NCC(c1ccco1)S(=O)(=O)c1cccs1)c1ccccc1 (stereo not drawn)	-3.7%	.	?	-5.2%	12.2%	?
Cc1ccc(Cn2c(CO)cnc2SCC(=O)Nc2ccc(C)c(Cl)c2)cc1	-31.4%	.	18.4µM*	5.3%	?	23.1µM*
O=C(Nc1ccccc1N1CCOCC1)c1cccc(Oc2ccccc2)c1	-3.1%	?	?	.	-20.2%	?
COc1ccc(C(=O)NCc2ccccc2CN2CCCC2)cc1S(=O)(=O)Nc1ccc(C)cc1	-33.8%	-16.5	?	5.2%	4.0%	?
C=C(Br)COC(c1ccco1)[C@H](Cc1ccccc1)NC(=O)OC(C)(C)C (stereo partly drawn)	-28.1%	.	?	.	?	11.2µM*
CC1CCN(C(=O)CN2C(=O)NC(C)(c3ccc4ccccc4c3)C2=O)CC1 (stereo not drawn)	-13.9%	4.4	18.4µM*	-0.2%	-7.3%	16.4µM*
COc1ccccc1NC(=O)Nc1nc(CC(=O)Nc2ccc(OC)c(OC)c2)cs1	-5.0%	-2.3	-27.3%	.	20.3%	?
COc1ccc(CN(C)C(=O)c2cccc(S(=O)(=O)N3CCc4ccccc43)c2)c(OC)c1	-1.3%	-21.7	20.6µM*	2.2%	?	14.6µM*
Cc1ccc(S(=O)(=O)Oc2ccc(N3C(=O)C4C5CCC(C5)C4C3=O)cc2)cc1 (stereo not drawn)	-20.4%	27.3	4.11µM*	1.2%	-3.0%	23.1µM*
Cc1ccoc1C(=O)N1CCCC(CCC(=O)N2CCN(c3ccccn3)CC2)C1 (stereo not drawn)	0.6%	-23.3	?	6.2%	1.2%	23.1µM*
COc1ccc(NC2=C(c3ccc(OC)cc3)C(=O)c3ccccc32)cc1	0.0%	0.0	3.66µM*	3.5%	1.4%	?
Cc1sc2ncnc(N/N=C/c3ccccc3O)c2c1C	-28.6%	62.3	3.66µM*	8.2%	?	3.26µM*
CS(=O)(=O)N1CCCCC1c1cc(C(=O)NCc2ccc(F)cc2)no1 (stereo not drawn)	-20.7%	7.5	-28.8%	.	7.9%	-26.2%
O=C(Nc1ccc([N+](=O)[O-])cc1)c1ccc(Cn2cc([N+](=O)[O-])cn2)cc1	-23.2%	-7.7	18.4µM*	-8.1%	-21.4%	13µM*
COc1ccc(-c2nnn(Cc3ccccc3)n2)cc1	-0.9%	-2.6	9.7%	-12.8%	27.1%	-0.3%
CCO[C@H]1OC(C(=O)N2CCN(Cc3ccc4c(c3)OCO4)CC2)=C[C@@H](c2ccccc2)[C@@H]1CCCO	-9.7%	-8.1	?	3.8%	-20.7%	?
CCOCCCn1c(C)nc2c[n+](CC(=O)c3ccc4ccccc4c3)cc(Br)c21	-7.1%	-58.4*	2.31µM*	1.4%	6.2%	2.59µM*
C=C(C)CC1(NC(C)c2ccccc2)CCCCC1 (stereo not drawn)	-10.1%	11.5	23.1µM*	2.2%	-43.0%	?
C[C@@H](O)CNC(=O)c1[nH]cnc1C(=O)Nc1ccc(CNC(=O)OC(C)(C)C)cc1	0.8%	0.0	?	.	-5.5%	?
COc1ccc(OC(C)c2nnc(N)s2)cc1 (stereo not drawn)	0.0%	-11.4	-8.2%	2.5%	-10.0%	0.3%
COc1ccccc1CNc1nc(NCCOc2ccccc2)c2sccc2n1	-96.1%	-92.5*	5.8µM*	.	?	5.8µM*
CCN1C(=O)N(C(C)=O)C2C1N(C(C)=O)C(=O)N2C(C)=O (stereo not drawn)	-3.0%	10.0	20.0%	2.5%	2.3%	-1.4%
COc1ccc(CCNC(=O)C2CCCN(c3nc4ccccc4s3)C2)cc1OC (stereo not drawn)	4.1%	-19.9	?	-2.8%	2.8%	?
SMILES	HepG2 viability	IL1B secr inh	DT40 TDP1 CPT	TDP1 block	TGFb inhibitor	DT40 TDP1 no CPT
CCOC(=O)[C@]12Cc3c(cc(OC)c(OC)c3OC)[C@H]1N(Cc1ccccc1)C(=O)c1cc(OC)ccc12	.	.	?	.	.	13µM*
Cc1ccc(Nc2nc(C)c(CCC(C)C)c(=O)[nH]2)cc1	4.5%	-12.9	?	4.9%	-15.3%	18.4µM*
Cn1c(OCc2cccnc2)nc2c1c(=O)n(Cc1ccc(Cl)cc1)c(=O)n2C	-22.0%	17.8	11.6µM*	.	-1.8%	18.4µM*
Cc1ccc(C(=O)COC(=O)c2cc(-c3ccc(Cl)cc3)nc3ccccc23)cc1	-2.8%	.	10.3µM*	-6.6%[12.3 µM]	-0.9%	20.6µM*
C=C(C)Cn1c2ccc(NC(=S)NCc3ccccc3F)cc2c(=O)n1C	-2.3%	-6.3	?	.	14.0%	-18.3%
CCCC1=[N+](CC(=O)c2ccccc2)CCn2cccc21	-7.7%	i	23.1µM*	2.7%	3.2%	25.9µM*
Cc1cc(N2CCOCC2)nc2ccc(NC(=S)N3CCCCC3C)cc12 (stereo not drawn)	-2.2%	-66.8*	?	5.8%	-18.3%	?
O=C(Cc1cccc(NC(=O)C2CCN(C(=O)c3ccccc3)CC2)c1)Nc1cccc(C(=O)N2CCCC2)c1	-8.0%	-5.2	-0.6%	6.8%	0.9%	3.0%
Cc1cccc(OCCSc2nc3c([nH]2)c(=N)ncn3Cc2ccccc2)c1	-28.6%	-7.2	20.6µM*	6.2%	?	16.4µM*
CCOC(=O)C1=CCC(c2ccccc2C)N(S(=O)(=O)c2ccc(C)cc2)C1 (stereo not drawn)	-20.3%	51.6	10.3µM*	.	?	14.6µM*
Cn1cc(S(=O)(=O)N2CCOCC2)cc1C(=O)NCc1ccccc1Cl	-5.4%	-1.6	-4.6%	.	-1.8%	-17.4%
Cc1ccc(S(=O)(=O)NC(=O)O[C@@H]2C(=O)c3cc(Br)ccc3O[C@H]2c2ccc3c(c2)OCO3)cc1	.	.	.	-3.1%	.	.
Cc1ccc(CN2CCCn3nc(C(=O)NC(C)C)cc3C2=O)cc1	-16.3%	.	-10.6%	1.2%	-27.6%	-21.9%
COC(=O)c1ccccc1NC(=O)CSc1nnc(-c2cccnc2)o1	-0.2%	18.7	5.3%	-2.9%	7.1%	-6.4%
Cc1cc(C2=NNC(=NC3CC3)SC2)c(C)n1-c1ccccc1	-34.2%	-6.6	?	7.9%	?	23.1µM*

Source: PubChem BioAssay
